# From PubChem
# The entries come from a sample that favours hits as a whole.
# IDH1 R132H inh – inhibitors of human mutant IDH1 R132H; O75874; IDH1-R132H enzyme, NADPH consumption, diaphorase/resazurin fluorescence; Potency, µM (top dose mostly 76.6 µM), without a hit: at the top dose activity change, negative = inhibition, actives largely listed as inhibitors; 0.093% of 390,000 active; AID 602179; note: potency is the fitted concentration of half-maximal effect; % is set by controls: 0 for no effect and ±100 for the full control effect; nearly all actives have a fitted effect of over 65% in size
#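 IDH1-R132H (0.5 ug/mL) preincubated 30 min with compound, then NADPH (0.016 mM) and alpha-KG (2 mM) added; 80 min at RT, pH 7.5. Remaining NADPH coupled via diaphorase/resazurin to fluorescence (540/590 nm); concentration-response curves normalized to no-enzyme control.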
# ClpP mod – qHTS Assay for Activators of ClpP. purified B. subtilis ClpP, FRET peptide cleavage, 20 min. AID 651965, 2013. Potency, µM (highest dose often 57.5 µM), for inactives: top-dose activity change, negative = active. ATP-dependent Clp protease proteolytic subunit (Bacillus subtilis (strain 168)), P80244. 1.9% of 340,000 active; active = well fitted falling curve with a large enough effect; inconclusive = small, poorly fitted or top-dose-only effect; inactive = no such curve, though single readings can be large or run the other way; note: potency is the fitted concentration of half-maximal effect; the source files actives as falling curves though it sought activators and does not explain the sign; nearly all actives have a fitted effect of over 65% in size
# Target sequence (P80244 whole entry, looked up): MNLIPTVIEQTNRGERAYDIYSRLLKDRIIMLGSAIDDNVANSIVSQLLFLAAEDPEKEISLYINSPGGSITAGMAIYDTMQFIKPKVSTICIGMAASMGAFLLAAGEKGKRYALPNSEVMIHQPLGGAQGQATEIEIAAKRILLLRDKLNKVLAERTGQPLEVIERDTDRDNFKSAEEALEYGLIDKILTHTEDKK
#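 Buffer: 100 mM Tris/HCl pH8, 100 mM KCl, 0.05% low protease BSA, 2.5% glycerol, 0.01% Tween-20. ClpP 10 microg/mL final; 20 min RT; delta FRET normalized to ADEP and DMSO controls.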
# S-ASM inh – inhibitors of human secretory acid sphingomyelinase; 0.006% of 340,000 active; Potency, µM (top dose mostly 57.5 µM), without a hit: top-dose activity change, negative = inhibition, most hits filed as inhibitors; AID 504937; P17405; placental ASM, HMU-PC fluorogenic substrate, 60 min; note: potency is the fitted concentration of half-maximal effect
# Target sequence (P17405 47-631 limits assumed): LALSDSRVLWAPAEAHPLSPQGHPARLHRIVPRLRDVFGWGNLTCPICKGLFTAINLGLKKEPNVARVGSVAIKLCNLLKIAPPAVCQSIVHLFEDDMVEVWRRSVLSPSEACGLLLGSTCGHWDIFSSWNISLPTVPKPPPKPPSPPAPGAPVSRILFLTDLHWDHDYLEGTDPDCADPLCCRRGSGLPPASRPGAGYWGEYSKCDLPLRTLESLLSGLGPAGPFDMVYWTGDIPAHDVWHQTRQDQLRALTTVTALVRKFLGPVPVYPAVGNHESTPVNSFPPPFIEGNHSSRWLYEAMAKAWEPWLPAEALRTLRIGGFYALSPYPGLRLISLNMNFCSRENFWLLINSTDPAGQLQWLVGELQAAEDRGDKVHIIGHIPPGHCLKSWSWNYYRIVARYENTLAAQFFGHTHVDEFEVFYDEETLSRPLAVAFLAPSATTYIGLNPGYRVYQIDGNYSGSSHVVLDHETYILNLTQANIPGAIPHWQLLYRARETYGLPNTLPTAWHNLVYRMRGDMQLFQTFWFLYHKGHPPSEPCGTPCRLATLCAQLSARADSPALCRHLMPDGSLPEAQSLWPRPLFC
#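 Fluorogenic HMU-PC substrate (9 uM final) is turned over by placental ASM in 60 min at 37 C after a 10 min compound preincubation. Reaction ended by alkaline stop (pH 10), with fluorescence read at 386/447 nm.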
# LDHA block – LDHA (human) enzyme inhibition; P00338; purified LDHA, NADH/diaphorase-resazurin fluorescence; active compounds read low; activity change, % (values are at about 110 or 230 µM); 0.15% of 480,000 active; AID 1347041; in the data active = activity change below about -30%; inconclusive = mostly about -25% to -30%;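 note: plate controls were DMSO wells for no effect and wells without enzyme for full effect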
#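 Human LDH5 (2 nM) was incubated with 0.06 mM NADH and 0.2 mM pyruvate for 5 min at room temperature in Tris pH 7.4. Remaining NADH was coupled through diaphorase/resazurin, and resorufin fluorescence was read at 0 and 20 min.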
# RGS4 inh – human RGS4 inhibition. Transcreener GDP fluorescence polarization, RGS4-accelerated GTP hydrolysis. P49798. Potency, µM (highest dose often 114 µM), for the others: at the top dose activity change, negative = inhibition, actives largely listed as inhibitors. 0.039% of 390,000 active; note: potency is the fitted concentration of half-maximal effect; % is set by controls: 0 for no effect and ±100 for the full control effect; nearly all actives have a fitted effect of over 75% in size
#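 MLSMR compounds (23 nl, pin-transferred) preincubated 10 min at room temperature with a 500nM (2x) first reagent, then RGS4 at 900nM (2x) plus Transcreener GDP mix added; fluorescence polarization (620/688 nm) read before and after 90 min at 30 °C.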
# Mito fusion yeast – mitochondrial division inhibition or fusion activation. S. cerevisiae fusion-defective mutant growth rescue, CellTiterGlo 48 h. Potency, µM (highest dose often 46.1 µM), for inactives: top-dose growth rescue (activation), hits mostly activators. AID 485298. 0.23% of 320,000 active; note: potency is the fitted concentration of half-maximal effect; % of control where 0% means no effect; nearly all actives have a fitted effect of over 45% in size
#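 Luminescent cell viability in 1536-well qHTS format served as the measure of rescued growth in ts fusion-mutant S. cerevisiae cultured on non-fermentable YPEG for 48 hours at 37C.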
# An asterisk follows results filed as active; i = inactive; ? = inconclusive; · = no result shown; ! = a repeat was not active; [ ] = dose if it differs, or a comment. Unless noted, calls come from the whole dose curve; as a rule, active = well fitted curve in the direction sought with a large enough effect; inconclusive = small, poorly fitted or top-dose-only effect, or another doubt; inactive = no such curve, though single readings can be large; an effect the other way counts as inactive or inconclusive.
SMILES,IDH1 R132H inh,ClpP mod,S-ASM inh,LDHA block,RGS4 inh,Mito fusion yeast
Cc1ccc(-c2nc3ccccc3n2C)o1,6.6%,15.8µM*,-2.2%,0.2,-43.4%,-9.5%
Cc1cc(Cl)ccc1NC(=O)COc1c(CO)cc(F)cc1CO,·,·,·,-0.3,·,·
O=C(CC1N=C2c3ccccc3N=C(SCc3cccc(Cl)c3)N2C1=O)NC1CCCCC1 (stereo not drawn),-5.7%,35.5µM*,·,-3.4,12.4%,·
Nc1ccc2c(c1)C(=O)NC2,·,·,·,-2.0,·,·
COc1cc(OC)c2c(C)c(CC(=O)NCc3ccc(F)cc3)c(=O)oc2c1,·,·,·,4.4,·,·
Cc1ccc(Cl)cc1NC(=O)Cn1c(=O)n(Cc2ccc(C(=O)NCc3ccc4c(c3)OCO4)cc2)c(=O)c2ccccc21,-2.6%,11.2µM*,·,-3.6,-41.0%,·
CC(C)c1ccc(NC(=O)C2CCCN(c3cnc4ccccc4n3)C2)cc1 (stereo not drawn),·,·,·,1.9,·,·
CC(Sc1nc(CN2CCOCC2)nc2ccccc12)C(=O)Nc1ccc(F)cc1F (stereo not drawn),·,·,·,-33.2*,·,·
COc1ccc(/C=C/c2ccccc2)cc1,·,·,·,5.9,·,·
O=C(CSc1nc(Cl)nc2nc[nH]c12)Nc1cccc(Cl)c1,·,·,·,-35.0*,·,·
CCOC(=O)CNC(=O)Nc1nnc(-c2ccc(OCC)cc2)o1,-1.6%,6.31µM*,-0.9%,-0.5,-8.5%[56.9 µM],-3.4%
CCn1ncc(Br)c1C(=O)Nc1sc2c(c1C(N)=O)CCC2,6.7%,-3.9%,-0.7%,-2.6,?,20µM*
CC(C)(CO)NC(=O)C12CC3CC(CC(Br)(C3)C1)C2,-1.5%,20µM*,-3.9%,-5.3,-0.8%,-7.3%
CC1CCN(C(=O)C2CCN(C(=O)c3ccc4cc[nH]c4c3)CC2)CC1,·,·,·,0.8,·,·
Cn1ncc(S(=O)(=O)Cc2ccccc2)c(Br)c1=O,·,·,·,·,2.67µM*,-91.8%
CC(C)Cc1nc2oc3c(Cl)ncnc3c2c2c1CCC2,-4.6%,31.6µM*,-11.1%,-5.5,17.6%,-8.7%
COc1ccc(C2C(C#N)=C(N)Oc3c2sc2nc(C)cc(C)c32)cc1 (stereo not drawn),-2.4%,28.2µM*,35.8%,-3.6,-23.1%,0.8%
CCn1c(=O)c(=O)[nH]c2cc(C(=O)N3CCC(C(=O)N4CCCCCC4)CC3)ccc21,·,·,·,8.7,·,·
Cc1ccc(-c2nnc(-c3ccc4ccccc4c3)o2)cc1,3.3%,14.1µM*,-2.0%,-7.9,-25.3%,·
Cn1cc(-c2ccc(C(=O)Nc3cccc(Oc4ccccc4)c3)c3occc23)cn1,·,22.4µM*,·,-19.7,·,·
COCCCNC(=O)c1nn(-c2ccc(C)cc2)nc1CO,20.6%,14.1µM*,·,-10.1,1.4%,·
CC(=O)NNC(=O)c1csc(-c2csc(C)n2)n1,8.8%,31.6µM*,3.6%,-8.5,4.9%,-8.5%
Cc1ccc(NC(=O)CCc2nc3cc(Cl)ccc3n(Cc3ccccc3)c2=O)cc1,·,·,·,-2.3,·,·
CC(=O)Nc1ccc(NC(=O)CCc2nc3c(C)nn(-c4ccccc4)c3n(C)c2=O)cc1,·,·,·,11.1,·,·
CC1(C)CC(=O)C2=C(C1)Nc1cc3c(cc1C2c1ccc(F)cc1)OCO3 (stereo not drawn),-13.6%,31.6µM*,482.7%,-3.4,-9.6%,0.1%
SMILES,IDH1 R132H inh,ClpP mod,S-ASM inh,LDHA block,RGS4 inh,Mito fusion yeast
COc1ccc(C2Nc3ccccc3C(=O)N2Cc2ccco2)cc1COc1ccc(F)cc1 (stereo not drawn),0.6%,25.1µM*,103.5%,-0.7,-5.9%[11.4 µM],14.8%
CCCCCC/C=N/NC(=O)c1cccc2ccccc12,·,·,·,22.0,·,·
Cc1nc2nc(NCc3cccs3)nn2c(C)c1Cl,3.9%,12.6µM*,9.9%,-5.8,0.5%,-0.3%
Cc1cc(C)n2nc3nc4c(cc3c2n1)CCCC4,7.1%,12.6µM*,i,6.0,-35.2%,-1.5%
CCN1CCN(CCOc2cccc(Cl)c2Cl)CC1,5.1%,-1.0%,-2.9%,-35.9*,22.6%[56.9 µM],-7.6%
O=C(NCCC(=O)N1CCCC1)c1cc(=O)[nH]c2ccccc12,·,·,·,5.9,·,·
O=C1CSc2ccc(S(=O)(=O)NC3CCCCC3)cc2N1,·,·,·,10.1,·,·
COC(=O)c1ccc(Sc2ccc(C)cc2)c(N)c1,3.5%,28.2µM*,53.9%,-5.6,-18.4%,14.9%
CCC(C)Sc1cccc(-c2nc3ccc(C)cn3c2NC2CCCCC2)c1 (stereo not drawn),10.4%,15.8µM*!,410.5%,0.6,7.2%,4.6%
Cc1nn(-c2cccc(Cl)c2)c2nc(-c3ccco3)cc(C(=O)O)c12,-0.4%,14.1µM*,77.3%,-1.7,-15.4%,0.4%
Oc1ccc2ccccc2c1SSc1c(O)ccc2ccccc12,·,·,·,·,1.68µM*,6.4%
CC(NC(=O)CCC1CCCCC1)C1CC2CCC1C2 (stereo not drawn),·,·,·,2.2,·,·
COc1ccc(N2C(=O)c3ccccc3NC2c2ccc(OC)c(COc3ccccn3)c2)cc1 (stereo not drawn),-5.2%,25.1µM*!,77.0%,-2.6,20.1%,-2.1%
COCCN(Cc1ccco1)C1CCCC1,·,·,·,1.7,·,·
CC(NC(=O)C1CCCC1)C1CC2CCC1C2 (stereo not drawn),4.2%,28.2µM*,-0.7%,0.6,14.3%,0.3%
COc1cccc(-c2sc3ccc(OC)cc3c2-c2cc(F)cc(OC)c2)c1,-9.4%,?,0.1%,0.1,-6.0%,7.1%
CC(C)(C)C1CCCCC1NCc1cccc(C#N)c1 (stereo not drawn),·,·,·,-5.6,·,·
Cc1cc2oc(=O)cc(CN(C)Cc3nc4ccccc4c(=O)[nH]3)c2cc1C,·,·,·,10.9,·,·
c1ccc(-c2ccccc2OCCCCn2ccnc2)cc1,-12.5%,-5.5%,3.5%,-37.1*,16.6%,-6.0%
CCOc1ccc(S(=O)(=O)NCc2ccc(OC)cc2)c2cccnc12,5.5%,-5.6%,6.2%,-3.3,-1.2%,0.1%
CCN1CCN(CCOc2cccc(Oc3ccccc3)c2)CC1,-10.9%,-0.6%,0.5%,-32.9*,13.8%,-3.5%
COc1ccc(CNc2nc3nc(C)c(Cl)c(C)n3n2)cc1,0.0%,·,16.6%,3.3,1.5%,-2.3%
Cc1cc2c(c(SCC(=O)Nc3ccccc3)n1)C(=O)OC2,·,·,·,-37.2*,·,·
CCCC(N)CCC,·,·,·,-3.9,·,·
